Screening data from PubChem BioAssay.
H9c2 protect – myocardial damage modulation in H9c2 cells; H9c2 cardiomyocytes, H2O2 injury protection, ATPLite, 2 h; protection from H2O2 cell death, % at 20 µM; hit rate 0.63% among 360,000; AID 588492;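 active means compounds giving at least 50% protection of heart cells from peroxide-induced death in the single-dose screen, raw or plate-pattern-corrected value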
NTR1 agonist – agonists of human neurotensin receptor NTR1. hit rate 0.17% among 330,000. NTR1-U2OS beta-arrestin-GFP spot imaging, agonist mode. P30989. activation, % at 20 µM;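 active means activation at or above 40% of the spot to cytoplasm intensity ratio, with at least 20 cells analyzed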
AI-2 QS modul – modulates the Vibrio harveyi AI-2 quorum sensing system | AID 2094 | Vibrio harveyi JMH597 AI-2 luminescence/OD600 ratio, 9 h; hits give low values; strain lacks LuxN and CqsS sensors; 0 = neutral-control median | hit rate 0.4% among 300,000 | activity change, % at 7.5 µM; in the data active means activity change below about -75%, passing the limit was not always enough;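 further: luminescence divided by OD600 gain over 9 h not by final OD600 alone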
NR3A LBD binder – modulators (binders) of human NR3A ligand-binding domain | hit rate 2.5% among 340,000 | NR3A LBD differential scanning fluorimetry, Tm shift; 0% = protein alone, 100% = glycine-bound protein | Tm shift relative to glycine control, % at 25 µM;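 active means melting temperature shift of at least 10% of the positive control shift, at one fixed dose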
SUMO Mot1 rescue – SUMOylation pathway inhibition by Mot1-301 growth rescue. S. cerevisiae Mot1-301 growth rescue, ATP luminescence, 38.5C; percent above DMSO median, 100 means doubled. hit rate 1% among 320,000. growth rescue, % at 18.8 µM;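 active means every valid replicate shows activation above 250% relative to neutral control wells; inactive means the rest, any valid replicate at or below 250%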
AHR act – activators of human aryl hydrocarbon receptor. activation, % at 5 µM. hit rate 2.5% among 320,000. AHR-responsive luciferase reporter cells, luminescence. AID 2796; in the data active means activation above about 47%
Target sequence (P35869 whole entry, looked up): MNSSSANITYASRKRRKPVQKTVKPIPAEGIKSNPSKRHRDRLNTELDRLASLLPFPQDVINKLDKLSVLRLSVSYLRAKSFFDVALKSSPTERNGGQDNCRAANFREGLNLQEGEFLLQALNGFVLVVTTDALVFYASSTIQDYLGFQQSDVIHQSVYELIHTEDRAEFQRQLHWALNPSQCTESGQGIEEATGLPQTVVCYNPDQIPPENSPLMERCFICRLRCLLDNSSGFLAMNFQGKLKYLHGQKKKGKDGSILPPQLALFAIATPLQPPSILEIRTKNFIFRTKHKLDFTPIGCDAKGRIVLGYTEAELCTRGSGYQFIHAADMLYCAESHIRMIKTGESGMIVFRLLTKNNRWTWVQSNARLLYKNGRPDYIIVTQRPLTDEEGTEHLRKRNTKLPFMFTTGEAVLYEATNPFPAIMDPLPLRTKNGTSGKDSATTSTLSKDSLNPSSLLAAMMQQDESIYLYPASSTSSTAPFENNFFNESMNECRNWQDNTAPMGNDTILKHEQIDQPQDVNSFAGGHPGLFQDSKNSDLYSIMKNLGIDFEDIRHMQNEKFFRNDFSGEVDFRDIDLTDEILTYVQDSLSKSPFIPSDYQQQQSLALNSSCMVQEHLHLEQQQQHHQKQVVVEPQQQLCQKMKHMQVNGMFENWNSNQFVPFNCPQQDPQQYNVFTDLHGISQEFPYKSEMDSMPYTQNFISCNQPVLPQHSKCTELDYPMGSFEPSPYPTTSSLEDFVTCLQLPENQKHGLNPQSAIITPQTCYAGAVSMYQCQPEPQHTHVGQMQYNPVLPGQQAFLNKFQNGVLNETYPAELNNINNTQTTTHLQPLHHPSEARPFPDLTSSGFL
Large screens that a line does not name were inactive. An excerpt weighted towards active compounds, which were near 6.2% of everything screened.

CCN=C1S/C(=C\c2ccc(Sc3ccc(Cl)cc3)o2)C(=O)N1CC	none (no result: SUMO Mot1 rescue)
COc1ccc(/C=N/NC(=O)c2nc(-c3ccccc3)cc(-c3ccccc3)n2)cc1OC	none
O=C1N/C(=N/Nc2ccccc2)S/C1=C\c1ccccc1	NR3A LBD binder 10
Cc1sc2nc(SCC(=O)c3cccs3)n(Cc3ccco3)c(=O)c2c1C	NR3A LBD binder 10.8
COc1ccc(S(=O)(=O)N(C)CC(=O)NC2CCCCC2)cc1Cl	NR3A LBD binder 11
Cc1ccc(OCc2ccc(C(=O)NN)o2)cc1C	AHR act 63
CC(=O)c1ccc(NC(=O)Nc2ccc(Cl)cc2)cc1	NR3A LBD binder 31
O=C(Nc1cc(Cl)cc(Cl)c1)C(c1ccccc1)N1CCCCC1 (stereo unspecified)	none
FC(F)(F)c1cnc(NNC(=S)Nc2ccc(Cl)cc2)c(Cl)c1	NR3A LBD binder 18
COc1ccc(N2CCN(C(CNC(=O)C3CCCCC3)c3ccco3)CC2)cc1 (stereo unspecified)	none (no result: SUMO Mot1 rescue)
CCN1CCN(c2sc(S(=O)(=O)CC)nc2S(=O)(=O)c2ccc(Cl)cc2)CC1	none (no result: NTR1 agonist, AI-2 QS modul, NR3A LBD binder, SUMO Mot1 rescue, AHR act)
Fc1ccc(-n2cc(-c3ccccc3)c3c(N4CCOCC4)ncnc32)cc1	H9c2 protect 58
CCC(=O)Nc1sc2c(c1C#N)CCC2	none
Cc1ccccc1NC(=O)N(O)C1(C#N)CCCCC1	NR3A LBD binder 15.4 (no result: NTR1 agonist, AI-2 QS modul, SUMO Mot1 rescue, AHR act)
CSc1ccccc1NC(=O)CSc1nnnn1-c1ccccc1SC	none
O=C1OC(c2ccc(F)cc2)=C/C1=C\c1ccc(O)cc1	NR3A LBD binder 17
N#CC1=C(N)NC(SCC(=O)c2ccccc2)=C(C#N)C12CCCC2	none
COc1ccc(-n2cc3c(-c4cccc(Br)c4)nnc(C)c3n2)cc1	AHR act 61
CC(OC(=O)Cc1ccsc1)C(=O)Nc1ccc(C(N)=O)cc1 (stereo unspecified)	none (no result: AI-2 QS modul, SUMO Mot1 rescue)
COc1ccc(C(=O)Nc2nc(CC(=O)NCCc3ccccc3)cs2)cc1	AHR act 48
C=CC[C@@H](CC(=O)NCCO)C(=O)N[C@@H](COC(=O)[C@@H](CC=C)CC(=O)OC(C)(C)C)Cc1c[nH]c2ccccc12	none (no result: AI-2 QS modul)
COC(=O)C1CC(C(=O)OC)C2C(C(=O)OC)CC(C(=O)OC)C12 (stereo unspecified)	none (no result: NTR1 agonist, AI-2 QS modul, SUMO Mot1 rescue, AHR act)
COc1ccc(CCNC(=O)c2ccc([N+](=O)[O-])cc2)cc1	none
O=S(=O)(c1cccc(C(F)(F)F)c1)c1ccc(O)cn1	NR3A LBD binder 11.0
O=C(NCCc1ccc(Cl)cc1)C1CCCO1 (stereo unspecified)	none
Cc1ccc(C)c(NC(=O)c2ccccc2C(=O)c2ccccc2)c1	SUMO Mot1 rescue 715 (no result: NR3A LBD binder)
COc1cc(OC)cc(C(=O)N[C@H](C(=O)OCC(N)=O)C(C)C)c1	NR3A LBD binder 11
Nn1cc(-c2ccccc2)nc1SCC(=O)N1CCN(S(=O)(=O)c2ccccc2)CC1	AHR act 52.1
COc1cc(C(=O)Nc2ccc(C)cc2)c2ccccc2n1	none
Cn1cnc2cc(NCc3cccs3)ccc21	AHR act 50 (no result: AI-2 QS modul)
COCc1cccc(NC(=O)Cc2cccc3ccccc23)c1	none
COc1ccc(NC(=O)c2ccc(Cn3cc(Cl)cn3)cc2)cc1	none
Cc1ccc(S(=O)(=O)N(C)C)cc1NC(=O)COC(=O)c1ccc2c(c1)OCO2	none
O=C(Oc1ccc(/C=N/NC(=O)c2ccccc2O)cc1)c1ccccc1	NR3A LBD binder 13.4 (no result: SUMO Mot1 rescue)
Cc1sc2nc(SCC(=O)N3CCOCC3)[nH]c(=O)c2c1C	H9c2 protect 60.9
COc1ccc(C(=O)N/C(=C/c2cccs2)C(=O)N2CCN(C)CC2)cc1	none (no result: NTR1 agonist, AI-2 QS modul, NR3A LBD binder, SUMO Mot1 rescue, AHR act)
O=C(Nc1ccc(N2CCOCC2)cc1)c1ccc2nc(-c3ccco3)c(-c3ccco3)nc2c1	none (no result: SUMO Mot1 rescue)
CC(NC(=O)c1ccccc1F)c1nnc(SCc2nc3ccccc3c(=O)[nH]2)n1C (stereo unspecified)	SUMO Mot1 rescue 292.3
CSc1nc2ccccc2cc1/C=C(\C#N)c1ccc(Cl)c(Cl)c1	NR3A LBD binder 17
O=C(c1ccccn1)N1CCN(c2cccc(C(F)(F)F)c2)CC1	SUMO Mot1 rescue 363.3
N#CC1=C(N)N2C(=C(C#N)C1c1ccccc1)Sc1ccccc12 (stereo unspecified)	AHR act 88.4 (no result: H9c2 protect, NR3A LBD binder)
COc1ccccc1[C@]1(C)ON(c2ccccc2C(F)(F)F)C1=O	SUMO Mot1 rescue 296 (no result: AI-2 QS modul)
COc1cc(/C=C/C(=O)O)cc(S(=O)(=O)Nc2ccccc2C(=O)NCc2ccco2)c1OC	none (no result: AI-2 QS modul)
O=C(Nc1cc(-c2ccccc2)nn1C1CCCCC1)c1ccc(Cl)cc1	none (no result: AI-2 QS modul)
Cc1nnc(SC(C)C(=O)Nc2ccc(N3CCOCC3)cc2)n1Cc1ccccc1 (stereo unspecified)	none (no result: AI-2 QS modul, SUMO Mot1 rescue, AHR act)
COCCCNc1nc(N)c([N+](=O)[O-])c(Nc2ccccc2OC)n1	AHR act 56
OCC1OC(n2cnc3c(NCCc4ccccc4)ncnc32)C(O)C1O (stereo unspecified)	SUMO Mot1 rescue 316.9
CC(C)(C)C(=O)NC(=S)Nc1ccccc1F	SUMO Mot1 rescue 435.8
CCOC(=O)c1[nH]c(C)c(C(=O)/C=C/c2ccc(C(=O)O)cc2)c1C	none
C[C@@]12C(=O)Nc3ccc(Br)cc3C(=O)N1[C@H]1c3cc(Cl)ccc3OC[C@@H]1[C@@H]2c1ccccc1	none (no result: AI-2 QS modul)
CN(CCN(C)C(=O)c1[nH]cnc1C(=O)Nc1ccccc1)C(=O)c1[nH]cnc1C(=O)Nc1ccccc1	AHR act 47 (no result: AI-2 QS modul)
CCCCc1cc(=O)oc2cc(OCC(=O)N3CCOCC3)ccc12	none
Cc1cc(N2CCN(S(=O)(=O)c3ccccc3)CC2)nc2c(C)cccc12	AHR act 68
COC(=O)c1ccc(CNC(=O)Cn2nnnc2CN(C)C(C)C)cc1	AHR act 56
O=C(Cc1ccc(Cl)cc1Cl)NCc1cccnc1	none
CCn1c(CSc2nc3ccccc3[nH]2)nc2cc(C(=O)O)ccc21	AHR act 60
N/C(=N\c1nc2ccccc2o1)NC(=O)c1ccc(Cl)cc1	AHR act 67.5
O=C(Nc1ccc(OC(F)F)c(Cl)c1)C(c1ccccc1)c1ccccc1	NR3A LBD binder 20.9
Cc1ccc(NC(=O)CSc2nnc(C)c(=O)n2N)cc1Cl	none
Cc1cc(C)n(CCCNC(=O)c2ccc(C)c(S(=O)(=O)N3CCOCC3)c2)n1	none (no result: SUMO Mot1 rescue)
O=C(COc1nncc2ccccc12)NCCC1=CCCCC1	AI-2 QS modul -77
CCNC(=S)N(Cc1ccc2c(c1)OCO2)C1CC(=O)N(c2ccc(OC)cc2)C1=O (stereo unspecified)	NR3A LBD binder 26
Cc1onc(-c2ccccc2Cl)c1C(=O)N/N=C(\N)COc1ccc(Cl)cc1	H9c2 protect 60.2
